# Measured values published in PubChem BioAssay AID504652 (National Center for Advancing Translational Sciences (NCATS), 2011).
# In all, about 360,000 compounds went through this assay and about 11,000 (3.1%) were called active. No stated cut-off is given here; in the data, active means activity change below about -30%; inactive means the rest. The sample as a whole holds a higher share of actives than the screen did.
# Molecular target: D(1A) dopamine receptor (Homo sapiens) (UniProt P21728)
# Assay: Antagonist of Human D 1 Dopamine Receptor: qHTS
# Settings: HEK293 TREx D1 cells, calcium flux, dopamine EC80; at 10 µM; stronger effect = lower value
# Outline: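 HEK293 T-REx cells expressing inducible, force-coupled D1 receptor; no-wash Ca dye, 30–90 min RT. Cmpd → 180 s read at 1 Hz → EC80 DA → 180 s read.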
# On the % scale 0 is the no-effect control and ±100 the full control effect.
# Sequence of D(1A) dopamine receptor (Homo sapiens) (P21728 whole entry, looked up): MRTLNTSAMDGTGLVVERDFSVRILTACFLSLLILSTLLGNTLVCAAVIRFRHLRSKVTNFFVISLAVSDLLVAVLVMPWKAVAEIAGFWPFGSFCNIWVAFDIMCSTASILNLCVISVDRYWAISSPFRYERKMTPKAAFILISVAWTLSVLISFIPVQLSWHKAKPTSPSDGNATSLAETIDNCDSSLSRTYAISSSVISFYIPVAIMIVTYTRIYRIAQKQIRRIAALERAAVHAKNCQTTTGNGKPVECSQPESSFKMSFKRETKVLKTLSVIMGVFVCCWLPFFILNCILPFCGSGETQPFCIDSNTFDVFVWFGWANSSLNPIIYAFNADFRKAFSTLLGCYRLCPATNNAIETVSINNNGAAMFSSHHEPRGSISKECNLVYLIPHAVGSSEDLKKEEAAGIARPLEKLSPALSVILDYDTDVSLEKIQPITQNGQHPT
row,SMILES,"activity change, negative = inhibition"
1,COc1ccc(C2C(=O)N(C3CCCCCC3)CC(=O)N2CCc2ccc(Cl)cc2)cc1OC (configuration not stated),6.57% (inactive)
2,CCOC(=O)CSc1nnc(CNc2nc(-c3ccccc3)cs2)n1C,-37.1% (active)
3,Cc1nn(-c2ccccc2)c(-n2cccc2)c1C(=O)O,-45.8% (active)
4,COc1ccc(-c2cn3c(C)c(C(=O)Nc4cc(C)cc(C)c4)sc3n2)cc1,9.7% (inactive)
5,Cc1oc2ncn(CC(C)C)c(=O)c2c1C(=O)N1CCN(c2ccccc2F)CC1,-5.83% (inactive)
6,CCc1cc2c(-c3ccccc3)cc(=O)oc2c2c1OCN(Cc1ccc(C)cc1)C2,-3.71% (inactive)
7,Cc1cccc(NC(=O)CSc2nc3c([nH]c4ccccc43)c(=O)n2-c2cc(C)cc(C)c2)c1,23.9% (inactive)
8,c1ccc(-c2cc3c(NCC4COc5ccccc5O4)ncnc3s2)cc1 (configuration not stated),-18.9% (inactive)
9,CC(C)c1ccc(NC(=O)c2cc(S(=O)(=O)N3CCc4ccccc4C3)ccc2F)cc1,3.76% (inactive)
10,N#Cc1nc(COc2ccc(Cl)cc2)oc1N1CCCC1,-31.6% (active)
11,Cc1ccc(C(=O)Nc2cc3c(cc2N2CCCC2)n(C)c(=O)c(=O)n3C)cc1,16% (inactive)
12,CCc1cc2c(cc3c(=O)n(CC(=O)N4CCN(c5cc(Cl)ccc5C)CC4)ncn32)s1,5.41% (inactive)
13,Cc1nn(-c2ccc(N3CCCCC3)nn2)c(C)c1CCC(=O)NCc1ccccc1F,-7.94% (inactive)
14,CC(C)n1ncc2c(C(=O)Nc3ccc(CC#N)cc3)cc(C3CC3)nc21,-2.28% (inactive)
15,COC(=O)c1sccc1NS(=O)(=O)c1ccc(F)cc1F,-12% (inactive)
16,Cc1ccc(OCCSc2nc(C)c(Cc3ccccc3)c(=O)[nH]2)cc1,-2.95% (inactive)
17,Cc1ccc(C)c(S(=O)(=O)N2CCN(C(=O)Nc3ccccc3)CC2)c1,-15% (inactive)
18,COc1cccc(N2CCN(C(=O)C3CCCN(S(=O)(=O)c4cnc[nH]4)C3)CC2)c1 (configuration not stated),-10% (inactive)
19,Cc1nc2ccn(Cc3cccs3)c(=O)c2cc1C(=O)NCc1ccc(Cl)cc1,-27.7% (inactive)

row,SMILES,"activity change, negative = inhibition"
1,COc1ccc(C(C[N+](=O)[O-])n2nc(C)cc2C)cc1 (configuration not stated),13.7% (inactive)
2,CC(=O)Nc1ccc(OC(=O)COc2ccc(Br)cc2)cc1,-21.3% (inactive)
3,Cc1cccc(N(C)C(=O)CS(=O)(=O)c2cccc3nsnc23)c1,9.37% (inactive)
4,Cc1c(C(=O)N2CC(C)OC(C)C2)sc2nc(-c3ccccc3)cn12 (configuration not stated),-32.4% (active)
5,CCCN(CCC)C(=O)C1CCCN(c2ncnc3c2nc2n3CCCCC2)C1 (configuration not stated),11.5% (inactive)
6,COc1ccccc1Nc1nc(N)nc(N)c1S(=O)(=O)c1ccccc1,3.62% (inactive)
7,Cc1ccc(C(=O)c2ccc(N3CCN(C)CC3)c([N+](=O)[O-])c2)cc1,-41.9% (active)
8,Cc1ccc(N2CC(C(=O)Nc3ccc(N(C)C)cc3)CC2=O)cc1Cl (configuration not stated),2.7% (inactive)
9,CCOC(=O)c1c(NC(=O)CSc2cn(CCNC(=O)c3cccc(C(F)(F)F)c3)c3ccccc23)sc2c1CCC2,-11.4% (inactive)
10,Cc1ccc(CNC(=O)COc2ccc3c(c2)CCC3)cc1,0.495% (inactive)
11,CCCC12CN3CC(CCC)(CN(C1)C3c1c[nH]c3ccc(OC)cc13)C2=O (configuration not stated),-7% (inactive)
12,Cn1nc(C(F)(F)F)c(-c2ccc(F)cc2)c1NC(=O)CSCC(=O)O,8.45% (inactive)
13,S=C(NCc1cccs1)Nc1ccc(Cl)cc1,-26.2% (inactive)
14,Cc1c(Cl)cccc1NC(=O)N1CCN(C(=O)c2nsc3ccccc23)CC1,-9.22% (inactive)
15,O=C(CCl)Nc1cccc(CP(=O)(c2ccccc2)c2ccccc2)c1,11.8% (inactive)
16,O=C(CCN1CCN(c2ccccc2)CC1)NNC(=S)Nc1ccccc1,-7.38% (inactive)
17,COc1cccc(C2/C(=C(/O)c3ccncc3)C(=O)C(=O)N2CCCN(C)C)c1 (configuration not stated),-21.5% (inactive)
18,O=C(Nc1ccc(OC(F)(F)F)cc1)c1cc2c(=O)n3ccccc3nc2s1,-3.02% (inactive)
19,COc1cc(OC)c(OC)cc1/C=C/c1nc2cc3ccccc3cc2c(=O)n1-c1ccc(F)c(Cl)c1,-0.661% (inactive)

row,SMILES,"activity change, negative = inhibition"
1,CC(=O)N1c2ccccc2CC1C(=O)N1CCN(c2ccc(F)cc2)CC1 (configuration not stated),9.38% (inactive)
2,COc1cc(CN2CCN(Cc3ccc(C)cc3)CC2)c([N+](=O)[O-])cc1OC,5.79% (inactive)
3,CCCCC(CC)CNC(=O)C1CCN(S(=O)(=O)c2cccc3nsnc23)CC1 (configuration not stated),5.74% (inactive)
4,Cc1ccccc1NC(=S)N(CCCN1CCOCC1)Cc1cccs1,-5.87% (inactive)
5,Cc1ccc(C(=O)Nc2ccc(C(=O)O)cc2)cc1S(=O)(=O)Nc1ccccc1,1% (inactive)
6,Cc1ccc(S(=O)(=O)N2CCN(C)CC2)cc1,0.986% (inactive)
7,CCOc1ccc(C(=O)/C=C/c2cn(CC(O)CN3CCCCCC3)c3ccccc23)cc1 (configuration not stated),-35% (active)
8,CN(C)CCCNC(=S)N1CCC(c2nc3ccccc3[nH]2)CC1,7.97% (inactive)
9,CC(=O)N1CCCc2ccc(NS(=O)(=O)c3ccc(F)cc3F)cc21,8.04% (inactive)
10,CCn1c2ccccc2c2cc(CN3CCN(Cc4cccc(Cl)c4)CC3)ccc21,-24.4% (inactive)
11,COc1ccc(N2C(=O)CSC23C(=O)N(Cc2cccc(F)c2)c2ccccc23)cc1Cl (configuration not stated),-0.577% (inactive)
12,COc1ccc(-c2cc(C(F)(F)F)n3nc(-c4ccccc4)cc3n2)cc1OC,6.49% (inactive)
13,Cc1cccc(N2CCN(C(=O)CCS(=O)(=O)c3ccc4c(c3)NC(=O)C(C)S4)CC2)c1C (configuration not stated),-41.4% (active)
14,COC(=O)C1=C(C(=O)OC)[C@@H]2N(C)c3ccccc3[C@@]23C[C@@H](C(=O)OC)N(C(C)=O)C3=N1,-45.5% (active)
15,CCNS(=O)(=O)c1ccc(NC(=O)Nc2cccc(OC)c2)cc1,-47.6% (active)
16,CCc1ccc(N(CC)C(=O)CCn2cnc3onc(-c4ccc(F)cc4)c3c2=O)cc1,-6.1% (inactive)
17,COc1cccc(C2=CC(=O)C[C@H](c3ccc(OC)c(OC)c3)C2)c1,-42.8% (active)
18,CCc1ccc2oc(-c3ccc(C)c(NC(=O)/C=C/c4ccco4)c3)nc2c1,-0.213% (inactive)
19,COc1ccc(-c2c(C)nn3c(N4CCC(C(=O)NCCC(C)C)CC4)cc(C)nc23)cc1OC,-5.31% (inactive)
